Screening data (PubChem)
Epigenetic derep: regulators of epigenetic silencing causing reporter derepression in mouse cells; murine LDR cells, GFP reporter derepression, 30 h; Potency, µM (titrated, usually from 53.9 µM), inactives show at the highest dose GFP activation, most hits filed as activators; AID 1865; 280,000 tested, 0.2% active; active = well fitted activation curve with a large enough effect; also: potency is read from the fitted curve at half-maximal effect; % of control where 0% means no effect; nearly all actives have a fitted effect of over 60% in size
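Murine LDR cells bearing a silenced CMV-driven GFP reporter were exposed to compound for 30 h at 37 C. After PBS washes, GFP-positive cells (20-120 um objects) counted by laser-scanning microplate cytometry.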
D1 antagonist: blocks dopamine activation of the human D1 receptor. activity change, negative = inhibition, % at 10 µM. 360,000 tested, 3.2% active. HEK293 TREx D1 cells, calcium flux, dopamine EC80; active compounds read low. AID 504652; in the data active = activity change below about -30%; also: % is scaled to controls: 0 for no effect and ±100 for the full control effect
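Using tetracycline-induced force-coupled D1 Hek293 cells and a calcium dye, signals were followed for 180 s after compound, then for 180 s after EC80 dopamine, to detect inhibitors.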
TRHR PAM: TRH receptor (human) allosteric enhancement; AID 493056; P34981; TRHR cells, fluo-8 calcium fluorescence, EC20 TRH enhancement; 360,000 tested, 0.66% active; enhancement, % at 2 µM; in the data active = enhancement above about 30%; also: 0% is about no effect
Target sequence (P34981 whole entry, looked up): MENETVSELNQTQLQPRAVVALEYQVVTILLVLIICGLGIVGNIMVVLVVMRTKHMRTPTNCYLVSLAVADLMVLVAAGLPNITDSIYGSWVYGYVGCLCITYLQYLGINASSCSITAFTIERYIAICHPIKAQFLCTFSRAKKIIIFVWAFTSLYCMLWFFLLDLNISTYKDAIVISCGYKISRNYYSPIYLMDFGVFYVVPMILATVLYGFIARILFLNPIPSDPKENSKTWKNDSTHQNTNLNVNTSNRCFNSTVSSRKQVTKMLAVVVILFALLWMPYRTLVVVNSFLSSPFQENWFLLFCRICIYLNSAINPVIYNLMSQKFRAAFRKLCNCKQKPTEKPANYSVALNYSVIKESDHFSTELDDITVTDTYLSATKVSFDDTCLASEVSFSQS
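TRHR-expressing cells loaded with fluo-8 calcium dye were read kinetically (ex 480/em 530) during compound addition, then stimulated with an EC20 of TRH (10 nM final). Enhancement of the Gq-mediated intracellular calcium response was scored.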
D1 agonist: activates the human D1 dopamine receptor. P21728. HEK293 T-REx D1 cells, calcium flux, agonist mode. 360,000 tested, 1% active. activation, % at 2 µM; also: 0% is about no effect
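Inducible HEK293 T-REx D1 cells, force-coupled to calcium signalling, were plated at 4000 cells/well with tetracycline and held overnight at 30 C. After no-wash calcium dye loading, compound-evoked calcium rise over 180 s flagged agonists.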
D1 potentiator: potentiators of human D1 dopamine receptor; AID 504651; 360,000 tested, 0.036% active; potentiation, % at 10 µM; HEK293 TREx D1 cells, calcium flux, dopamine EC20 potentiation; P21728; in the data active = potentiation above about 30%; also: 0% is about no effect
TRHR ag: activates the human TRH receptor. activation, % at 2 µM. AID 493084. TRHR cells, calcium flux fluo-8, FDSS agonist mode. 360,000 tested, 0.18% active; also: 0% is about no effect
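TRHR-expressing cells loaded with fluo-8 calcium dye; 23 nL library compound pin-transferred, kinetic FDSS fluorescence (Ex 480/Em 530) recorded about 180 s for agonist-induced calcium release, before a 10 nM TRH EC20 addition for potentiator mode.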
Starred values were filed as active, the others as inactive; ? = inconclusive; . = no result shown; ! = not confirmed by another sample; [ ] = dose if it differs, or a comment. In the library only some 4.6% were active in any assay of this set; here they are far more common. Rule as the data show it, unless noted: active = activation above about 30%; inactive = the rest.

SMILES	Epigenetic derep	D1 antagonist	TRHR PAM	D1 agonist	D1 potentiator	TRHR ag
CCCCn1c2nc3ccccc3nc2c2c(=O)n(CCC)cnc21	1%	10	-5	5	3	-1
O=c1n(Cc2ccc([N+](=O)[O-])cc2)c2ccccc2c2nc(-c3ccccc3)nn12	-2%	-20	5	2	-4	-1
COCCNC(=O)c1ccc(CN2CCC(Cc3ccccc3)CC2)cc1	.	-31*	7	3	-9	1
CC1/C=C/C=C/C=C/C=C/C=C/C=C/C=C/C(OC2OC(C)C(O)C(N)C2O)CC2O[C@@](O)(CC(O)CC(O)C(O)CCC(O)CC(O)CC(=O)OC(C)[C@H](C)C1O)CC(O)C2C(=O)O (some centres undefined)	0%	.	.	.	.	.
CC1(C)CSC(=NCc2ccccc2)N1C(=O)c1cccc([N+](=O)[O-])c1	-1%	-38*	-29	85*	-5	56*
CCc1ccccc1NC(=O)Cn1nc(CC)n2c(cc3sccc32)c1=O	3%	2	3	0	-2	0
CC1=C(C(=O)Nc2ccccc2)C(c2ccncc2)n2nc(SCc3ccccc3)nc2N1 (centres undefined)	-2%	-5	-1	4	-1	0
Cc1ccc2oc(=O)c(S(=O)(=O)c3ccc(F)cc3)cc2c1	0%	-1	-5	2	0	-1
CC(CCN1CCN(c2ccccc2)CC1)c1ccccc1 (centres undefined)	.	-54*	5	1	-8	0
CCN1CCc2c(sc(NC(=O)CSc3ccccc3)c2-c2nc3ccccc3s2)C1	0.89µM*	-24	-20	403*	-5	147*
CC(=O)c1cccc(NC(=O)CCc2c(C)nc3c(-c4ccc(F)cc4)c(C)nn3c2C)c1	0%	-15	13	2	-6	2
CC1C(=O)CCC1(C(=O)O)c1ccccc1 (centres undefined)	0%	-17	33*	4	-3	1
Cc1ccc(CNC(=O)C2CCN(S(=O)(=O)c3cc(-c4noc(C)n4)ccc3C)CC2)cc1	0%	-9	5	5	-5	0
O=C(O)CCC[C@H](O)\C=C/C=C/C=C/[C@H](O)C/C=C\CCCCCO	-1%	.	.	.	.	.
Cc1nn(S(=O)(=O)c2ccc(C(C)(C)C)cc2)c(C)c1S(=O)(=O)N1CCC(C)CC1	-2%	-9	2	0	-2	0
Cc1cc(OCC(=O)OCC(=O)N2CCc3ccccc3C2)ccc1Cl	.	-43*	-1	13	-8	0
CCCC(=O)Nc1cc(-c2nc3cccnc3s2)ccc1C	0%	24	15	49*	-3	0
CN(Cc1ccccc1)c1nnc(N)s1	10%	-1	-5	-2	1	0
COc1ccc(OC)c(C(=O)CSc2nnc(Cc3cccs3)n2CCc2ccccc2)c1	-3%	3	-7	51*	3	-1
O=C(O)[C@@H](O)[C@@H](O)[C@@H](O)[C@@H](O)C(=O)O (tested in a mixture with another compound)	4%[16.9 µM]	.	.	.	.	.
CC(=O)N1CCN(C(=O)c2ccc(S(=O)(=O)Nc3ccccc3C)cc2)CC1	.	1	3	1	2	1
O=[N+]([O-])c1cccc(S(=O)(=O)c2ccc(NCCOCCO)c([N+](=O)[O-])c2)c1	.	1	-11	8	-3	1
COc1ccc(S(=O)(=O)N2c3ccccc3OCC2C)cc1 (centres undefined)	4%	12	-2	-1	2	0
COc1ccc(C(CNC(=O)c2ccc(C)c(S(=O)(=O)Nc3ccccc3OC)c2)N2CCCC2)cc1 (centres undefined)	.	-38*	-5	14	-1	0
Cc1nn(-c2cc(C(F)(F)F)ccc2Cl)c2nc(C(Cl)(Cl)Cl)[nH]c(=O)c12	0%	-38*	0	4	-16	-1
SMILES	Epigenetic derep	D1 antagonist	TRHR PAM	D1 agonist	D1 potentiator	TRHR ag
CC(CNC(=O)C1CCN(C(=O)N2CCOc3ccc(Cl)cc32)CC1)c1ccccc1 (centres undefined)	1%	9	8	0	1	0
CCc1cccc(NC(=O)CSC2=Nc3ccccc3N=C(c3ccc(F)cc3)C2)c1	0%	9	3	9	-4	1
Cc1ccc(NC(=O)[C@H](CSCc2ccccc2)N2Cc3ccccc3C2=O)cc1	1%	-34*	-3	4	0	0
O=C(NCc1cccc(F)c1)c1ccc2nc(N3CCCCC3)sc2c1	5%	9	2	2	-1	0
CCc1c(C)nc2nc(SCc3ccccc3Cl)[nH]n2c1=O	.	-43*	7	7	-9	0
Cc1cc2c(s1)c1cnn(Cc3ccc4ccccc4c3)c(=O)c1n2C	.	-2	4	4	-5	0
O=C(Nc1ccc(NC(=O)c2cc3ccccc3o2)cc1)c1ccc2c(c1)OCCO2	0%	-43*	3	3	1	-1
Cc1ccc(OCCn2nc3ccccc3n2)c(C)c1	0%	-24	39*	4	-13	1
Cc1cc(Br)ccc1NC(=O)c1cn(C2CCCC2)c(=O)c2c1c1ccccc1n2C	1%	4	3	0	1	0
Cc1ccc(OCCn2c(C)nc3ccccc32)cc1	.	-45*	-12	14	-12	-1
O=C(CSc1nnc2ccc(-c3ccc(F)cc3)nn12)NCC1CCCO1 (centres undefined)	.	5	1	2	-8	0
O=C(COC(=O)c1ccc2c(c1[N+](=O)[O-])C(=O)c1ccccc1C2=O)NC1CC1	?	-5	0	0	-3	0
Nc1nn(-c2ccccc2)c(N)c1N=Nc1ccc2c(c1)OCO2	-1%	-45*	1	0	-7	-1
CC1CCCCN1S(=O)(=O)Cc1ccccc1Cl (centres undefined)	.	-87*	-4	0	-12	0
Cc1ccc(Cn2c(SCc3cccnc3)nc3c2c(=O)n(C)c(=O)n3C)cc1	1%	14	-1	2	-1	-1
